Results filed as inconclusive are left out. Entries that show only a call come without a potency. Activity calls are given as the source filed them. Unless noted, calls follow the shape of the full dose curve.
Assays:
[1] = qHTS for Inhibitors of the Functional Ribonucleoprotein Complex (vRNP) of Lassa (LASV) Arenavirus: LASV Primary Screen - GLuc reporter signal (AID 1347082; calls by dose curve; tested in HEK293 reporter line; also: nearly all actives have a fitted effect of over 60% in size)
[2] = qHTS for Inhibitors of the Functional Ribonucleoprotein Complex (vRNP) of Lassa (LASV) Arenavirus: Viability assay - alamar blue signal for LASV Primary Screen (AID 1347083; calls by dose curve; tested in HEK293 reporter line; also: nearly all actives have a fitted effect of over 80% in size)
[3] = qHTS for Inhibitors of the Functional Ribonucleoprotein Complex (vRNP) of Lymphocytic Choriomeningitis Arenaviruses (LCMV): Viability assay - alamar blue signal for LCMV Primary Screen (AID 1347085; calls by dose curve; tested in HEK293 reporter line; also: nearly all actives have a fitted effect of over 80% in size)
[4] = molecular target: Nucleoprotein (Lymphocytic choriomeningitis virus (strain Armstrong)) (UniProt P09992); assay: qHTS for Inhibitors of the Functional Ribonucleoprotein Complex (vRNP) of Lymphocytic Choriomeningitis Arenaviruses (LCMV): LCMV Primary Screen - GLuc reporter signal (AID 1347086); also: nearly all actives have a fitted effect of over 70% in size
[5] = Cytotoxicity counterscreen for inhibitors of SARS-CoV-2 cell entry (AID 1645845); also: nearly all actives have a fitted effect of over 50% in size
Method in brief: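 After a 15 min room-temperature ATPLite 1step step, luminescence reflected ATP remaining in HEK293-ACE2 cells exposed to compound for 1 h plus 48 h at 37 C, with percent activity set by cell and no-cell controls.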

CRL-7250 = normal cell line; assay: qHTS assay to identify novel small-molecules to repurpose for Merkel cell carcinoma treatment (AID 1296009; active = well fitted curve in the direction sought with a large enough effect; an effect the other way counts as inactive or inconclusive; also: nearly all actives have a fitted effect of over 60% in size); details: MCC and control cell lines, CellTiter-Glo viability, 72 h; series mostly up to 92 µM
Method in brief: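 Viability readout: ATP luminescence (CellTiter-Glo) after 72 hr drug exposure at 37 degree celsius. Dose-response format was 8 points for NPC and 11 points for MIPE; data normalized to in-plate controls.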

[6] = qHTS profiling of the MIPE4 collection as inhibitors of Plasmodium falciparum (3D7) proliferation (AID 743344; call rule not given here); details: P. falciparum 3D7 in erythrocytes, SYBR Green DNA fluorescence, 72 h; at 28.5 µM (top of the series) unless noted
Method in brief: (§1)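 Parasite DNA was quantified by SYBR Green I fluorescence (ex 485, em 535 nm) after overnight lysis in saponin/Triton buffer at room temperature. Cultures at 0.3% parasitemia and 2.5% hematocrit were first exposed to compound for 72 h at 37 C; signals were normalised to artemisinin (0.29 uM) and vehicle wells.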

[7] = qHTS profiling of the MIPE4 collection as inhibitors of Plasmodium falciparum (DD2) proliferation (AID 743345; call rule not given here); details: P. falciparum Dd2 in erythrocytes, SYBR Green DNA, 72 h; at 28.5 µM (top of the series) unless noted
Method in brief: as §1

[8] = qHTS profiling of the MIPE4 collection as inhibitors of Plasmodium falciparum (HB3) proliferation (AID 743347; call rule not given here); details: P. falciparum HB3 in erythrocytes, SYBR Green DNA, 72 h; at 28.5 µM (top of the series) unless noted
Method in brief: as §1

[9] = Primary qHTS for inhibitors of SARS-S pseudo-typed particle cell entry (AID 1479145); also: nearly all actives have a fitted effect of over 45% in size
[10] = Primary qHTS for Huh7 cytotoxicity: counterscreen for inhibitors of MERS-S pseudotyped particle cell entry (AID 1479147); details: outcome: dose series up to 57.1 µM unless noted
[11] = Primary qHTS for inhibitors of MERS-S pseudo-typed particle cell entry (AID 1479149); also: nearly all actives have a fitted effect of over 60% in size
[12] = Primary qHTS for Vero E6 cytotoxicity: counterscreen for inhibitors of SARS-S pseudo-typed particle cell entry (AID 1479150); details: outcome: dose series up to 57.1 µM unless noted
[13] = Primary qHTS to identify inhibitors of SARS-CoV-2 cell entry (AID 1645846); details: activity change, negative = inhibition: at 57.1 µM (top of the series) unless noted; also: nearly all actives have a fitted effect of over 45% in size
Method in brief: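 Inhibition of spike-mediated entry was scored in human ACE2-transfected Expi293F cells. Particles were MLV-pseudotyped with Wuhan-Hu-1 S carrying a 19-aa C-terminal deletion; signal was luciferase after two days, scaled between spike PP and fusion-protein-free PP.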

[14] = qHTS profiling of the MIPE4 collection as inhibitors of Plasmodium falciparum (DD2) proliferation (Rep 2) (AID 743346; call rule not given here); details: P. falciparum Dd2 in erythrocytes, SYBR Green DNA, 72 h; at 28.5 µM (top of the series) unless noted
Method in brief: as §1

[15] = Validation screen for inhibitors of Lassa infection (AID 463096)
[16] = Inducers of the Endoplasmic Reticulum Stress Response (ERSR) in human glioma: Validation (AID 504836; active = well fitted curve in the direction sought with a large enough effect; an effect the other way counts as inactive or inconclusive)
Method in brief: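 Stably transfected U87-MG human glioma cells carrying a GRP78-based luminescent sensor were seeded at 1000 cells/well, pin-dosed with compounds and incubated 16 h. Luciferase reagent was then added, and end-point luminescence was read after 10 min at room temperature.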

[17] = molecular target: ATP-dependent 6-phosphofructokinase (Trypanosoma brucei brucei) (UniProt O15648); assay: qHTS Validation Assay to Find Inhibitors of T. brucei phosphofructokinase (AID 485368; active = well fitted curve in the direction sought with a large enough effect; an effect the other way counts as inactive or inconclusive); details: T. brucei PFK enzyme assay, qHTS 7-point titration; at 57.5 µM (top of the series)
Method in brief: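 Luminescent ADP detection measures PFK turnover of fructose-6-phosphate (0.5 mM) with ATP (0.1 mM) at pH 8.0. Reaction runs 45 min at room temperature with 1.25 nM enzyme; inhibitors tested as titrations up to 57 uM.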

[18] = molecular target: Ubiquitin carboxyl-terminal hydrolase 1 (Homo sapiens) (UniProt O94782); assay: Inhibitors of USP1/UAF1: Pilot qHTS (AID 504865; active = well fitted curve in the direction sought with a large enough effect; an effect the other way counts as inactive or inconclusive;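 also: rhodamine fluorescence freed from ubiquitin-rhodamine substrate followed over time; top concentration of the series differs between compounds; nearly all actives have a fitted effect of over 35% in size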)
Method in brief: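 In 50mM HEPES pH 7.8 containing 0.5mM EDTA, 1mM TCEP, 0.1 mg/ml BSA and 0.01% Tween-20, 1nM USP1/UAF1 is exposed to compound for 15 min, then Ub-Rho (150nM final) is added and fluorescence is read over time.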

[19] = S16 Schwann cell PMP22 intronic element beta-lactamase assay (AID 624044); also: nearly all actives have a fitted effect of over 15% in size
Method in brief: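 Beta-lactamase reporter under a PMP22 intronic regulatory element in stable S16 rat Schwann cells; 24 h compound exposure. 460 nm blue signal normalized between DMSO (0%) and potassium clavulanate, with 535 nm FRET tracking viability; curves classed by r2 and response.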

[20] = HTS Assay for Allosteric Antagonists of the Human D2 Dopamine Receptor: Hit Validation in HTRF (AID 624455; active = well fitted curve in the direction sought with a large enough effect; an effect the other way counts as inactive or inconclusive;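 also: stable D1 dopamine receptor cell line scored for blocking the D1 response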)
Method in brief: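 Inhibition of the D1-mediated response was measured by HTRF. Cells used were a line stably expressing the D1 dopamine receptor.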

[21] = molecular target: Arylsulfatase A (Homo sapiens) (UniProt P15289); assay: qHTS screen for enhancers of Arylsulfatase A (ASA1): LOPAC Validation Assay (AID 720538; active = well fitted curve in the direction sought with a large enough effect; an effect the other way counts as inactive or inconclusive)
Method in brief: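 MLD patient fibroblasts (SV40, ASA-I179S), 1536-well; adhere 6 hrs; cpd 48h, 37 degree C, 5% CO2; pNCS 0.5mM final in lysis buffer, 14h RT; stop 1N NaOH final; fluor. Ex525/Em598.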

Sequence of Nucleoprotein (Lymphocytic choriomeningitis virus (strain Armstrong)) (P09992 whole entry, looked up): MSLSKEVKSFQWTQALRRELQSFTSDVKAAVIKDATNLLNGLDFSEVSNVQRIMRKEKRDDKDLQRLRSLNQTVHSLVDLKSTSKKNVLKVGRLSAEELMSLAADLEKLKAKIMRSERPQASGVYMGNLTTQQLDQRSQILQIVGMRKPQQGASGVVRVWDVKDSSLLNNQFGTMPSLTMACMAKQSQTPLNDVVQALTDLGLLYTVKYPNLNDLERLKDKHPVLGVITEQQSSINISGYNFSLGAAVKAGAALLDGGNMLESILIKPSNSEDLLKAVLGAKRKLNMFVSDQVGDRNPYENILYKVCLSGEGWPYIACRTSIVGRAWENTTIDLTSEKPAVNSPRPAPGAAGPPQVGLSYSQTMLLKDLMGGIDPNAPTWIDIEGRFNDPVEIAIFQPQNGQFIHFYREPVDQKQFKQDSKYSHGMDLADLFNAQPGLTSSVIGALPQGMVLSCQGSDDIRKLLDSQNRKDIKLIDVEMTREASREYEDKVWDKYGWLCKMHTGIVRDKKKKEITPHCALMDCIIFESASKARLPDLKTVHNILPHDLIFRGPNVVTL
Sequence of ATP-dependent 6-phosphofructokinase (Trypanosoma brucei brucei) (O15648 whole entry, looked up): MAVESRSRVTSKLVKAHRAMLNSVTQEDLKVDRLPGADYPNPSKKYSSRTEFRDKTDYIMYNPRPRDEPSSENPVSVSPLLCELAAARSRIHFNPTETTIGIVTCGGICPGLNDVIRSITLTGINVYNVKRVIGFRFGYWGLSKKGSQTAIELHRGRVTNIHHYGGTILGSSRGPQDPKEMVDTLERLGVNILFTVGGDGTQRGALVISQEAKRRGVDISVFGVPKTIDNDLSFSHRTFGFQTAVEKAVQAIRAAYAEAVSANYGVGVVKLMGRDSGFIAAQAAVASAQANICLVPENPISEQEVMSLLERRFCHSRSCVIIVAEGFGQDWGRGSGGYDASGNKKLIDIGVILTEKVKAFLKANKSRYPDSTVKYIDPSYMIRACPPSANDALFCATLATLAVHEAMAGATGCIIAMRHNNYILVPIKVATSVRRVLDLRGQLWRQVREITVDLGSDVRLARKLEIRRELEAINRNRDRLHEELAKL
Sequence of Ubiquitin carboxyl-terminal hydrolase 1 (Homo sapiens) (O94782 whole entry, looked up): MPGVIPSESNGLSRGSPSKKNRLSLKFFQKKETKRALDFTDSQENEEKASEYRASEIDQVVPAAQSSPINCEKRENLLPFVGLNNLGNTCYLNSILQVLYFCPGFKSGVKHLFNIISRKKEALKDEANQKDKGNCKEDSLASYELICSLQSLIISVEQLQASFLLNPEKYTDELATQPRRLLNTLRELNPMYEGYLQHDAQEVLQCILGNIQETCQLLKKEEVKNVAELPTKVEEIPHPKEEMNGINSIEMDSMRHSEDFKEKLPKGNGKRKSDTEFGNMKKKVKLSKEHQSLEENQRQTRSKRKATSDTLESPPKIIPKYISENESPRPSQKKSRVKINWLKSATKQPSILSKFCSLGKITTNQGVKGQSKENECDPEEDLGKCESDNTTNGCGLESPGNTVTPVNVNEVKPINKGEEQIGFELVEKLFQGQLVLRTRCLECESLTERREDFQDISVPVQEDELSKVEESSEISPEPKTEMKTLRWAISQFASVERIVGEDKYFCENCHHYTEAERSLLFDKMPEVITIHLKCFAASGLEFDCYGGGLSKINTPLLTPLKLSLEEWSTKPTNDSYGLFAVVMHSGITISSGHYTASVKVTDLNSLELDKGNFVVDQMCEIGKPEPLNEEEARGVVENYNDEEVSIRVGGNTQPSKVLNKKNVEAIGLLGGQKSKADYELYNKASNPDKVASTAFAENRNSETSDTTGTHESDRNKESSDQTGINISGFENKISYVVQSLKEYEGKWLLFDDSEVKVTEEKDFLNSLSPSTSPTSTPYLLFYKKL
Sequence of Arylsulfatase A (Homo sapiens) (P15289 whole entry, looked up): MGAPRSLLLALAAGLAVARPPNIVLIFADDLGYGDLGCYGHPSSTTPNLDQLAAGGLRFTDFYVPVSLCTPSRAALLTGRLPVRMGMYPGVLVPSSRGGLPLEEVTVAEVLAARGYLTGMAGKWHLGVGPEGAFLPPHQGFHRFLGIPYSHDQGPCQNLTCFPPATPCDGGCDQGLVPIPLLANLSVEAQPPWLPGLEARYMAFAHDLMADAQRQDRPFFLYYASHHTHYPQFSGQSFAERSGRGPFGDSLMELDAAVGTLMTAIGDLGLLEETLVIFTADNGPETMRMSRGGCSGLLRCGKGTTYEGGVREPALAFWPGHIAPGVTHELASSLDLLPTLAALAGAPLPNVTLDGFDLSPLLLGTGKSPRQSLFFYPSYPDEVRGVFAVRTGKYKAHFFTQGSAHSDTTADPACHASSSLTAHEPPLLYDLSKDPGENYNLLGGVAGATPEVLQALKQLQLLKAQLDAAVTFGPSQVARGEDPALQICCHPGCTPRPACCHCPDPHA

In the case of CNC(=O)c1ccc(-c2cnc3ncc(Cc4ccc5ncccc5c4)n3n2)cc1F, the Potency [1] is reported as “inactive”, the Potency [2] is reported as “inactive” and the Potency [3] is reported as “inactive”. The Potency [4] was “inactive”, the Potency [5] was “inactive” and the Potency (CRL-7250) was “inactive”.
In the case of CCOC(=O)N1CCN([N+]([O-])=NOc2cc(ON=[N+]([O-])N3CCN(C(=O)OCC)CC3)c([N+](=O)[O-])cc2[N+](=O)[O-])CC1, the Potency [1] is reported as “inactive”, the Potency [2] is reported as “inactive” and the Potency [3] is reported as “inactive”. For the same compound, the Potency [4] was “inactive” and the Potency (CRL-7250) was “inactive”.
With CN1c2cc(O)c(N=NC(N)=O)cc2CC1S(=O)(=O)O (stereo not given) the parasite growth, % of DMSO control [6] was 37.8%, the parasite growth remaining, % of DMSO control (lower = more inhibition) [7] was 64.1% and the growth, % of control [8] was 54.6%. For the same compound, the Potency [1] was “inactive”, the Potency [2] was “inactive” and the Potency [3] was “inactive”. For the same compound, the Potency [4] was “inactive”, the Potency [9] was “inactive” and the outcome [10] was “inactive”. The Potency [11] was “inactive”, the outcome [12] was “inactive” and the Potency [5] was “inactive”. The activity change, negative = inhibition [13] was 4.67% and the Potency (CRL-7250) was “inactive”.
For OC[C@H]1OC(O)C[C@@H](O)[C@H]1O (stereo not given in full), the parasite growth remaining, % of DMSO control (lower = more inhibition) [7] was 88.2%, the parasite growth, % of control (lower = inhibition) [14] was 96% and the Potency [1] was “inactive”. The Potency [2] was “inactive”, the Potency [3] was “inactive” and the Potency [4] was “inactive”. For the same compound, the Potency [5] was “inactive”, the activity change, negative = inhibition [13] was -3.07% and the Potency (CRL-7250) was “inactive”.
For CCCCCCCCCCCCCCCC(=O)O[C@H]1[C@@H](O)[C@@H](O)[C@@H]([C@H](NC(=O)[C@@H]2C[C@@H](CCC)CN2C)[C@H](C)Cl)O[C@@H]1SC, the growth, % of control [8] was 81.5%, the Potency [1] was “inactive” and the Potency [2] was “inactive”. The Potency [3] was “inactive”, the Potency [4] was “inactive” and the Potency [5] was “inactive”. The Potency [13] was “inactive” and the Potency (CRL-7250) was “inactive”.
With O=C(O)C1CCCN(CCC=C(c2ccccc2)c2ccccc2)C1 (stereo not given) the Potency [15] was “inactive”, the outcome [16] was “inactive” and the Potency [1] was “inactive”. For the same compound, the Potency [2] was “inactive”, the Potency [3] was “inactive” and the Potency [4] was “inactive”. For the same compound, the Potency [5] was “inactive” and the Potency (CRL-7250) was “inactive”.
In the case of Cc1ccc(O)c(C(CCN(C(C)C)C(C)C)c2ccccc2)c1 (stereo not given), the parasite growth remaining, % of DMSO control (lower = more inhibition) [7] is reported as 32%, the Potency [1] is reported as “inactive” and the Potency [2] is reported as “inactive”. The Potency [3] was “inactive”, the Potency [4] was “inactive” and the Potency [5] was “inactive”. The Potency (CRL-7250) was “inactive”.
In the case of COc1cc2c(cc1OC)C1CC(=O)C(CC(C)C)CN1CC2 (stereo not given), the outcome [17] is reported as “inactive”, the outcome [16] is reported as “inactive” and the Potency [18] is reported as “inactive”. The Potency [19] was “inactive”, the outcome [20] was “inactive” and the Potency [21] was “inactive”. For the same compound, the Potency [1] was “inactive”, the Potency [2] was “inactive” and the Potency [3] was “inactive”. For the same compound, the Potency [4] was “inactive”, the Potency [5] was “inactive” and the activity change, negative = inhibition [13] was -3.6%. For the same compound, the Potency (CRL-7250) was “inactive”.

— PubChem BioAssay (NCATS)
